PubChem BioAssay AID743361 (Molecular Libraries Program, Specialized Chemistry Center, …, 2014)
Values without a mark were called inactive. Activity calls are given as the source filed them. No rule for the calls is given here.

Assay: Rhodamine 123 quenching counterscreen activity, dose response, counter-screen for mtPTP inhibitor project, biochemical, dry powder samples, uHTS hits, fluorescence (AID 743361)
Details: Rhodamine 123 fluorescence quenching counterscreen, cell-free

Structure (SMILES) | IC50
O=C(Nc1ccc(CN2CCCCC2)cc1)c1cccc(Cl)c1 | > 100 µM
COc1ccc(Cl)cc1C(=O)Nc1ccc(CN2CCCCC2)cc1 | > 100 µM
O=C(Nc1ccc(CN2CCCCC2)cc1)c1cc(OCc2ccccc2)ccc1Cl | 76.2 µM (active)
O=S(=O)(Nc1ccc(CN2CCCCC2)cc1)c1ccc(F)c(Cl)c1 | > 100 µM
O=C(Nc1ccccc1OCc1ccccc1)c1cc(-c2cccc(O)c2)on1 | > 100 µM
O=S(=O)(Nc1ccc(CN2CCCCC2)cc1)c1cccc(Cl)c1 | > 100 µM
CN1CCN(c2ccc(NC(=O)c3ccc(OCc4ccccc4)cc3)cc2)CC1 | > 100 µM
COc1ccc(NC(=O)c2cc(Cl)cc(Cl)c2OC)cc1 | > 100 µM
COc1ccc(Cl)cc1C(=O)Nc1ccc(CN2CCN(C)CC2)cc1 | > 100 µM
O=C(Nc1cccc(Cl)c1)c1cc(-c2ccc(Cl)cc2)on1 | > 100 µM
COc1ccc(NC(=O)c2cc(-c3cccc(O)c3)on2)cc1Cl | > 100 µM
O=C(Nc1ccc(CN2CCCCC2)cc1)c1cc(Cl)cc(OCc2ccccc2)c1 | 26.9 µM (active)
COc1ccc(Cl)cc1C(=O)Nc1ccc(CCN2CCNCC2)cc1 | > 100 µM
COc1ccc(C(=O)CCN2CCCC(C)C2)cc1 (stereo unspecified) | > 100 µM
COc1ccccc1C(=O)Nc1ccc(CN2CCCCC2)cc1 | > 100 µM
O=S(=O)(Nc1ccc(CCN2CCCCC2)cc1)c1cccc(Cl)c1 | > 100 µM
